ATXN2 expr inh = Primary qHTS for Inhibitors of ATXN expression; Potency, µM (highest dose often 57 µM), without a hit: at the highest dose activity change, negative = inhibition, hits mostly inhibitors; HEK-293 ATXN2-luciferase reporter, luminescence, 24 h; AID 1745845, 2022; 360,000 tested, 0.72% active; also: % is scaled to controls: 0 for no effect and ±100 for the full control effect; nearly all actives have a fitted effect of over 55% in size
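qHTS (up to 57 uM final) was run with 24 h compound exposure of reporter cells at 37 °C. Each well was multiplexed: SteadyGlo luminescence measured ATXN2-luciferase expression after a fluorogenic Gly-Phe-AFC viability readout (25 uM final).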
Anesthetic bind = qHTS Assay for Identification of Novel General Anesthetics | apoferritin/1-aminoanthracene competitive binding, fluorescence | Potency, µM (doses to about 77.5 µM), inactives show at the top dose activity change, negative = displacement, hits mostly inhibitors | 350,000 tested, 0.074% active | AID 485281, 2010; also: % is scaled to controls: 0 for no effect and ±100 for the full control effect; nearly all actives have a fitted effect of over 20% in size
Target sequence (P02791 2-175 limits assumed): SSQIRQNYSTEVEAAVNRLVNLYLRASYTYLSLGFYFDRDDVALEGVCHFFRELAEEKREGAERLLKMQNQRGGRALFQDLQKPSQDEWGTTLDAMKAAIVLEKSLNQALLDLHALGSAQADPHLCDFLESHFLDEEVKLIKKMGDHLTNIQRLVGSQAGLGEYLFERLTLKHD
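Horse-spleen apoferritin (10 uM) was mixed with 50% saturated 1-aminoanthracene in PBS, exposed to compounds for 10 min at room temperature, and read for fluorescence (ex 380 nm, em 535 nm). Competitive displacement was fitted with a four-parameter Hill equation.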
TGFb SMAD3 inh = qHTS for Inhibitors of TGF-b | HepG2 CAGA-GFP TGF-b/SMAD3 reporter, GFP fluorescence, 18 h; TGF-beta stimulated, 500 pg/mL final | Potency, µM (series often up to 46.1 µM), for the others: at the highest dose activity, negative = inhibition, actives largely listed as inhibitors | 410,000 tested, 1.2% active | AID 588855, 2011; also: % is scaled to controls: 0 for no effect and ±100 for the full control effect; nearly all actives have a fitted effect of over 65% in size
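GFP signal (ex488/em500-530) from TGF-beta-stimulated HEPG2 CAGA-GFP cells, 500 pg/mL final, 18 h at 37 degrees C in DMEM plus 1% FBS, normalized to unstimulated and DMSO-stimulated controls.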
HepG2 viability = qHTS for Inhibitors of TGF-b: Cytotox Counterscreen; HepG2 CAGA-GFP viability, ATP luminescence, 18 h; Potency, µM (top dose mostly 46.1 µM), for the others: at the top dose activity change, negative = cytotoxicity, hits mostly cytotoxic; 410,000 tested, 0.76% active
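CellTiter-Glo luminescence gave cytotoxicity after 18 hours at 37 degrees C. The cells were HepG2 CAGA-GFP in 1% FBS DMEM, stimulated with 500 pg/mL TGF-beta after compound addition. %Activity was normalised to no-cell wells (complete cell-killing) and DMSO (no toxicity), and curves were fitted and classified.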
S2 tox = Viability Counterscreen for Primary qHTS for Inhibitors of ATXN expression | S2 cells (HEK-293 line with an ATXN2-luciferase reporter) viability, CellTiter-Fluor protease fluorescence, 24 h | Potency, µM (highest dose often 56.7 µM), usual class: cytotoxic | 400,000 tested, 0.49% active | AID 651635, 2014; also: nearly all actives have a fitted effect of over 40% in size
* = called active by the depositor; i = inactive; ? = inconclusive; . = not tested or not shown; ! = not active in a repeat; [ ] = another dose, or the depositor's remark. Compounds with a hit are over-represented: about 2.4% of the library has one in this group of screens. Calls follow the shape of the dose curve; as a rule, active = well fitted curve in the direction sought with a large enough effect; inconclusive = small, poorly fitted or top-dose-only effect, or another doubt; inactive = no such curve, though single readings can be large; an effect the other way counts as inactive or inconclusive. Potency is read from the fitted curve at half-maximal effect.

SMILES	ATXN2 expr inh	Anesthetic bind	TGFb SMAD3 inh	HepG2 viability	S2 tox
CCCN(CCC)C(=O)CC(c1ccccc1)c1cc(C)ccc1O (stereo not drawn)	3%	-22%	?	-42%	i
O=S(=O)(NCCc1csc(-c2cccc(F)c2)n1)c1cc(F)ccc1F	-15%	-7%	?	-26%	i
Cc1cc(Cl)ccc1-n1c(CCC(=O)O)ccc1-c1cccs1	-9%	-7%	-23%	-14%	i
CCC(=O)Nc1c(-c2ccccc2)c(=O)c2ccccc2n1C	-22%	-2%	-3%	5%	.
Cc1ccc(-n2ncc(C(=O)NCCN3CCc4ccccc4C3)c2C2CCN(C(=O)OC(C)(C)C)CC2)c(C)c1	?	?	16µM*	-45%	.
COC(=O)c1ccc(CN2CCOc3ccc(C(O)c4cccnc4)cc3C2)cc1 (stereo not drawn)	.	.	.	.	i
Cc1cc(C)nc(N/N=C2/CCCC/C2=C\c2ccccc2)n1	0.95µM*	-20%	?	-47%	?
CCC(C)S(=O)(=O)c1oc(-c2ccc(F)cc2)nc1S(=O)(=O)c1ccc(F)cc1 (stereo not drawn)	.	?	?	3.5µM*	.
CCc1ccc(C(=O)CN(C#N)c2nc(C)cc(C)n2)cc1	-29%	?	?	11µM*	?
O=C(c1cccs1)n1nc(-c2ccco2)nc1SCc1ccccc1	7%	28µM*	?	-18%	i
C[C@H](NC(=O)C(C#N)=Cc1cccc(Br)n1)c1ccccc1	22µM*	.	.	.	.
COc1ccccc1NC(=O)Nc1nc(C(N)CCc2ccccc2)cs1 (stereo not drawn)	?	.	11µM*	10µM*	?
Cc1ccc(C(=O)Nc2nc(C(N)Cc3ccc(C(F)(F)F)cc3)cs2)cc1 (stereo not drawn)	?	.	?	18µM*	.
Cc1cccc(NC2=C(NC(=O)c3ccccc3)C(=O)c3ccccc3C2=O)c1	?	-24%	?	-99%	?
Cc1cccc(-n2nnnc2S(C)(=O)=O)c1	?	42%	?	6.3µM*	11µM*
O=C(Cc1ccc(-c2ccccc2)cc1)NO	.	.	2%	-3%	.
Cc1csc2c(N3CCN(C(=O)Nc4ccc(Cl)c(Cl)c4)CC3)ncnc12	20µM*	-15%	?	-29%	?
Cc1ccc(C)c(CNC(=O)c2sc3ncnc(N(C)C4CCCCC4)c3c2C)c1	5%	-13%	12%	-16%	i
C[C@@H]1CN(Cc2ccc3c(c2)CN(C(=O)CN2CCOc4ccccc4C2)CCO3)C[C@H](C)O1	.	.	.	.	i
CCOC(=O)CCN1C(=O)[C@H]2[C@H]3[C@H](O)[C@H](O)C/C(=N/NC(=O)OCc4ccc(OC)cc4)[C@@H]3CC[C@@H]2C1=O	.	-7%[15.3 µM]	.	.	.
Oc1ccc(N=Nc2c(O)ccc3ccccc23)cc1	-14%	?	?	14µM*	?
CN1C(=O)c2ccccc2Sc2ccc(NC(=O)Cc3c(F)cccc3Cl)cc21	0%	-14%	10µM*	-57%	?
COc1cc([C@@H]2c3cc4c(cc3[C@@H](O[C@@H]3O[C@@H]5CO[C@@H](c6cccs6)O[C@@H]5[C@H](O)[C@@H]3O)[C@H]3COC(=O)[C@H]23)OCO4)cc(OC)c1O	0.17µM*	.	.	.	.
O=C(C[n+]1ccc2ccccc2c1)c1ccc(F)cc1	.	.	?	-49%	.
COc1cccc(-c2cnc3c(NC(C)=O)cc(-c4cccc(C(=O)NCCN(C)C)c4)cn23)c1	?	.	?	13µM*	?
SMILES	ATXN2 expr inh	Anesthetic bind	TGFb SMAD3 inh	HepG2 viability	S2 tox
CC(C)CO/N=C1/C[C@@H](O)[C@@H](O)[C@@H]2[C@@H]3C(=O)N(C(C)(C)C)C(=O)[C@H]3CC[C@H]12	.	-4%[15.3 µM]	.	.	.
CCOC(=O)c1c(-c2ccc(OC)cc2)csc1/N=C/N(C)C	-14%	-13%	-2%	-47%	i
CCN1C(=O)c2ccccc2Sc2ccc(NC(=O)c3ccc(Cl)cc3)cc21	2%	-1%	-34%	0%	i
C#CC(C)(C)NS(=O)(=O)c1cc(-c2nnc(Nc3ccc(C)cc3)c3ccccc23)ccc1C	-8%	110%	13µM*	8%	i
COc1cccc(CN(C)C(=O)c2cnn(-c3ncc4c(n3)-c3ccccc3CCC4)c2C)c1	.	.	.	.	i
COc1ccc(NC(=S)NC(NC(=O)c2ccc(Cl)cc2Cl)C(Cl)(Cl)Cl)c([N+](=O)[O-])c1 (stereo not drawn)	?	?	11µM*	-43%	?
CC(=O)N1CCC[C@H]1C(=O)NCC1Cc2cc(-c3cccc(OC(F)(F)F)c3)ccc2O1 (stereo partly drawn)	.	.	.	.	i
Nc1nc2c(c(=O)[nH]1)N(C=O)C(CNc1ccc(C(=O)NC(CCC(=O)O)C(=O)O)cc1)CN2 (stereo not drawn)	.	-12%	.	.	.
CCc1ccc(NC(=O)COC(=O)c2ccccc2OCC(=O)N(C)C)cc1	.	.	-30%	-38%	.
Cc1nn(C)c(Cl)c1CN1CCOc2ccc(CN3CCC(Oc4cccnc4)CC3)cc2C1	.	.	.	.	i
CCOc1ccc(-c2cn3c(n2)sc2cc(C(=O)NCCCN4CCCCC4)ccc23)cc1	?	-4%	0%	2.5µM*	?
O=C(Nc1ccccc1Br)C1CCN(S(=O)(=O)c2cccs2)CC1	-15%	.	-1%	-31%	i
COc1ccc2nc3cc(Cl)ccc3c(Nc3ccc(O)c(CN4CCN(C)CC4)c3)c2c1	?	.	11µM*	-72%	?
Cc1onc(-c2ccccc2)c1C(=O)N/N=C/c1ccc([N+](=O)[O-])s1	?	-2%	?	10µM*	i
OC(CNCc1ccco1)Cn1c2ccccc2c2ccccc21 (stereo not drawn)	-26%	-20%	?	18µM*	i
COc1ccc(N2C(=O)CC(Cc3ccccc3)C2=O)cc1 (stereo not drawn)	13%	?	8%	4%	i
C=CC[C@@H](CC(=O)N[C@H](CO)Cc1ccccc1)C(=O)N[C@H](COC(=O)[C@H](CC=C)CC(=O)OC(C)(C)C)Cc1c[nH]c2ccccc12	?	.	16µM*	-38%	28µM*
CCCNC(=O)CN1C(=O)CSc2ccc(S(=O)(=O)N3CCC(C)CC3)cc21	1%	-9%	-1%	-9%	i
CCCCC[C@@H](C)N1C[C@H](COCc2ccccc2)Oc2cc(N3CC[C@H](N(C)C)C3)ccc2S1(=O)=O	?	.	.	.	25µM*
